# In PubChem BioAssay AID743398 (Broad Institute, 2014):
# Screen size: about 300,000 compounds; about 3,600 (1.2%) were called active. Rule as the data show it: active = activation above about 30% (passing the limit was not always enough); inconclusive = no clear call, values can overlap the other calls. The entries come from a sample that favours actives as a whole.
# Assay: activation of beta-catenin signaling reporter – cell-based, plate reader, single point, primary screen (AID 743398);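 also: 0% = neutral control wells and 100% = positive control wells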
# Settings: Wnt/beta-catenin reporter cell assay, activator, at 9.35 µM, active compounds read high
row,Compound,activation
1,COC(=O)c1ccc(NC(=O)c2ccco2)cc1,58% (active)
2,CCc1ccccc1NC(=O)CSc1nnc(-c2ccncc2)o1,0.131% (inactive)
3,C=CCSc1nc2ccccc2[nH]1,0.251% (inactive)
4,COc1ccc(CN2CCC(C)(Oc3cccc(F)c3)C2)c2ccccc12 (stereo unspecified),-4.58% (inactive)
5,O=C(CSc1nc2ccccc2o1)N1c2ccccc2Sc2ccc(Cl)cc21,-2.83% (inactive)
6,COc1ccc(-c2cc3c(c4c2ccn4C)C2CCC3C2)cn1 (stereo unspecified),-0.553% (inactive)
7,Cc1ccc(C(=O)NNc2ncnc3ccccc23)cc1,42.9% (active)
8,Cc1ccc(-c2nc3c(Cl)cc(C(F)(F)F)cn3c2Cc2cccc(Cl)c2)cc1,-3.09% (inactive)
9,CCCCc1c(-c2ccc(Br)cc2)ncn1CCc1ccccc1OC,-12.1% (inactive)
10,O=C(Oc1ccc(-c2nc(-c3ccccn3)no2)cc1)c1ccccc1,1.55% (inactive)
11,c1cc(-c2ccc3[nH]ccc3c2)n2ccnc2c1,3.12% (inactive)
12,O=C1C(Sc2cccc(F)c2)=C[C@@]2(O)CC[C@@H](O)[C@]1(Sc1cccc(F)c1)[C@H]2O,-1.51% (inactive)
13,CC1Cc2ccccc2N1CC(=O)Nc1ccc(S(N)(=O)=O)cc1 (stereo unspecified),39% (active)
14,CCCc1cc(C(=O)Nc2ccc(C(=O)OC)cc2)cs1,0.573% (inactive)
15,COc1cccc(-c2cnc3c(NC(C)=O)cc(-c4cccc(NC(C)=O)c4)cn23)c1,-2.59% (inactive)
16,O=C(CSc1nc2ccccc2[nH]1)c1cccs1,58.5% (active)
17,COc1cccc(/C=C2\SC(=S)N(CCCC(=O)N3CCOCC3)C2=O)c1,3.86% (inactive)
18,COc1ccc(-c2[nH]ncc2CN(C)Cc2cc(C)[nH]n2)c(F)c1,-0.792% (inactive)
19,CCOC(=O)C=Cc1ccc(C(=O)OCC)[nH]1,-4.57% (inactive)
20,Cc1sc2ncnc(N3CCC(C(=O)Nc4ccc(F)cc4Cl)CC3)c2c1C,-1.16% (inactive)
21,Cc1ccccc1C(=O)N[C@H](C(=O)N1CCC[C@H]1C(=O)NCc1ccccc1)C(C)C,-3.2% (inactive)
22,COCOc1cccc(CN2CCC(C)(Oc3ccc(SC)cc3)C2)c1 (stereo unspecified),0.071% (inactive)

row,Compound,activation
1,CN(CCc1ccccc1)C(=O)c1cccc(NC(=O)Cc2cccc(NC(=O)C3CCCN(C(=O)C4CCC4)C3)c2)c1 (stereo unspecified),-3.51% (inactive)
2,COc1ccccc1N=Cc1c(O)c2ccccc2oc1=O,59% (active)
3,COCCNC(=O)C(c1ccc(C)o1)N(Cc1ccccc1)C(=O)Cn1nnc2ccccc21 (stereo unspecified),40.8% (active)
4,O=C1/C(=C/c2cccs2)CCC1C1CCCC1 (stereo unspecified),39.6% (active)
5,COC(=O)[C@]12CCCCC=C1N(Cc1cccc3ccccc13)C(=O)[C@H](CC(=O)N1CCOCC1)C2,2.09% (inactive)
6,C[C@H]1[C@H](c2ccccc2)Oc2cc(Br)ccc2S(=O)(=O)N1Cc1cccc(F)c1,-3.84% (inactive)
7,O=C1Oc2ccccc2C(=O)/C1=C/c1ccccc1O,-4.19% (inactive)
8,Cc1cccc(C)c1NC(=O)CNC(=O)c1ccc2c(c1)OCCO2,13.2% (inactive)
9,CCCc1cc(C(=O)Nc2ccc(Cl)cn2)cs1,39.5% (active)
10,CCCCNc1cccc2c1S(=O)(=O)N[C@@H](C)CO2,-1.25% (inactive)
11,CC(C)C1CCN(C(=O)C2CCC(=O)N(C3CCCCCC3)C2)CC1 (stereo unspecified),0.269% (inactive)
12,COc1cccc(NC(=O)C2(C)CCN2C(=O)CCC2CCCC2)c1 (stereo unspecified),-2.67% (inactive)
13,O=C(Nc1ccccc1N1CCOCC1)c1csc2c1CCCC2,3.53% (inactive)
14,COc1ccccc1NC(=O)/C=C/C(=O)O,0.198% (inactive)
15,CC(=O)c1ccc(Nc2nc(C(N)c3ccccc3Cl)cs2)cc1 (stereo unspecified),-4.58% (inactive)
16,CN(Cc1ccc(C(F)(F)F)cc1)C(=O)[C@H]1O[C@@H](n2cnc3c(N)ncnc32)[C@H](O)[C@@H]1O,-3.24% (inactive)
17,Cc1cc(C)n2c(Nc3c(C)cccc3C)c(CCc3ccccc3)nc2n1,-1.15% (inactive)
18,NC(=O)CSc1nnc(NC(=O)c2ccc3ccccc3c2)s1,39.8% (active)
19,OC(c1ccccc1)(c1ccccc1)C1CCN(CCCOc2ccccc2)CC1,-5.07% (inactive)
20,CCOc1ccc(C2C(C#N)=C(N)N(N(C)C)C3=C2C(=O)CCC3)cc1 (stereo unspecified),6.29% (inactive)
21,Cn1c(=NC(=O)C2CC2)sc2cc(F)cc(F)c21,7.6% (inactive)
22,O=C(c1ccc(F)cc1)n1cc(C(=S)N2CCOCC2)c2ccccc21,-0.566% (inactive)

row,Compound,activation
1,O=C(O)c1ccc2c(c1)C(=O)N(c1ccc(/C=C/C(=O)c3ccccc3)cc1)C2=O,31.9% (active)
2,O=C(Nc1ccc(Cl)cn1)c1ccc2c(c1)OCCO2,24.2% (inactive)
3,Clc1ccc(N/N=C/c2cccs2)nn1,3.73% (inactive)
4,COc1ccc(C2/C(=C(/O)c3ccccc3)C(=O)C(=O)N2C)c(OC)c1 (stereo unspecified),0.335% (inactive)
5,CC1CCN(C(=O)c2ncn3c2C(=O)N[C@@H](C)C3)CC1,-1.28% (inactive)
6,Cc1ccc(CSc2nnc(-c3cnccn3)n2C)cc1,2.04% (inactive)
7,C=CCn1nc(C(=O)OCC)cc1-c1sc(NC(=O)c2ccccc2)nc1C,-1.67% (inactive)
8,COC(=O)c1ccc(CSc2ccc(S(=O)(=O)N3CCCCC3)cn2)cc1,-0.89% (inactive)
9,Cc1cc(C)cc(NC(=O)CSc2ccccc2)c1,-7.62% (inactive)
10,CC(C)Nc1ccc(-n2nc3ccccc3[n+]2[O-])cc1,40.2% (active)
11,CC(C)Cc1cc(C(=O)NCCc2ccccc2)no1,28.6% (inactive)
12,CCN1CCN(C(c2cccnc2)c2cc(Cl)c3cccnc3c2O)CC1 (stereo unspecified),61.4% (active)
13,CC(O)(c1cccc(F)c1)c1nc(-c2ccc3c(c2)OCO3)cs1 (stereo unspecified),-1.63% (inactive)
14,O=C1c2ccccc2NC(c2ccccc2O)N1NS(=O)(=O)c1ccccc1 (stereo unspecified),-0.668% (inactive)
15,COC(=O)C1=C(C)N(Cc2ccccc2C(F)(F)F)C(=NCC2CC2)NC1c1cccc(Cl)c1 (stereo unspecified),-1.87% (inactive)
16,Cc1cccc(C)c1NC(=O)CSc1ccc([N+](=O)[O-])cn1,-1.27% (inactive)
17,CCOC(=O)[C@]12CCC=C1N(Cc1cccc3ccccc13)C(=O)[C@H](CC(=O)NCc1cccc(C(F)(F)F)c1)C2,-1.93% (inactive)
18,CC(C)Cc1cc(C(=O)Nc2cc(Br)ccc2O)no1,44.3% (active)
19,O=C(c1ccc(CS(=O)Cc2ccccc2Cl)o1)N1CCN(c2ccccc2)CC1 (stereo unspecified),-4.44% (inactive)
20,CC(C)c1ccc(S(=O)(=O)N2CCN(C(=O)c3ccc(N4CCCC4)c([N+](=O)[O-])c3)CC2)cc1,-1.38% (inactive)
21,CN(C)c1ccc(CNC23CN4CN(CN(C4)C2)C3)cc1,35.9% (active)
22,Cc1ccc2c(N)c(C(=O)c3ccccc3)sc2n1,22.1% (inactive)

row,Compound,activation
1,Cc1noc(C)c1C(=O)Nc1ccccn1,-1.19% (inactive)
2,COc1cccc(NC(=O)Nc2ccc(F)cc2)c1,4.29% (inactive)
3,COc1ccc(C2Nc3ccccc3C(=O)N2Cc2ccccc2)cc1Cn1nnc2ccccc21 (stereo unspecified),-5.17% (inactive)
4,COc1ccc(F)cc1S(=O)(=O)N1CCCCC1,-0.652% (inactive)
5,Cc1cc(/C=C2/SC(=O)N(CC(=O)N3CCCC3)C2=O)c(C)n1C,-1.52% (inactive)
6,CC(=O)NC(c1cccs1)c1cc(Br)c2cccnc2c1O (stereo unspecified),-2.66% (inactive)
7,Cc1ccc(C(=O)CSc2nnc(Cn3nnc4ccccc43)n2C)cc1,-0.352% (inactive)
8,COc1cccc(/C=N/Nc2ccc(Cl)nn2)c1,10.5% (inactive)
9,COC(=O)c1sccc1NC(=O)c1ccc(Cl)cc1,-0.421% (inactive)
10,COC(=O)[C@]12CCCCC=C1N(Cc1ccccc1)C(=O)[C@H](CC(=O)NCc1ccc(C)o1)C2,-1.58% (inactive)
11,CN(c1ccccc1)S(=O)(=O)c1ccc(Cl)c(C(=O)NCCc2c[nH]c3ccccc23)c1,-0.321% (inactive)
12,O=C(N/N=C/c1cccc([N+](=O)[O-])c1)c1ccncc1,-0.352% (inactive)
13,CCOC(=O)c1c(NC(=S)SC)sc(C(=O)N2CCc3ccccc3C2)c1C,-0.956% (inactive)
14,Brc1ccc(-c2noc(-c3ccccc3)n2)o1,43.9% (active)
15,CS(=O)(=O)c1ccc(Cl)c(NC(=O)Nc2ccccc2)c1,1.45% (inactive)
16,CCOC(=O)/C=C/c1ccccc1O,-1.18% (inactive)
17,CCn1c(C)cc(=O)cc1-c1ccc(Cl)cc1,2.88% (inactive)
18,O=C(NCC(=O)N1CCCCCCC1)c1ccccc1Cl,12.1% (inactive)
19,CCc1c(-c2ccc(F)cc2)ncn1Cc1cccc(-c2ccccc2)c1,-4.88% (inactive)
20,c1ccc2sc(NN=C3CCCC3)nc2c1,52.4% (active)
